Measured values published in PubChem BioAssay (NCATS).
Results filed as inconclusive are left out. The source made the active and inactive calls. Calls follow the shape of the dose curve; as a rule, active = well fitted inhibition curve with a large enough effect; inconclusive = small, poorly fitted or top-dose-only effect; inactive = flat fitted curve, though single readings scatter.

test system: AA1029; assay: qHTS profiling for inhibitors of Plasmodium falciparum proliferation (AID 504749); also: nearly all actives have a fitted effect of over 60% in size;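 as to activity, negative = inhibition: 0% = DMSO vehicle and full inhibition = artemisinin control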; details: P. falciparum in erythrocytes, SYBR Green DNA, 72 h; series mostly up to 28.7 µM; activity, negative = inhibition: at the top concentration
Procedure, shortened: (§1)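 P. falciparum-infected erythrocytes (0.3% parasitemia, 2.5% hematocrit final) were exposed to compounds for 72 h at 37 C in 5% CO2, then lysed with SYBR Green buffer overnight at room temperature; parasite DNA fluorescence was normalized to artemisinin and DMSO controls.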
Potency is read from the fitted curve at half-maximal effect.

| SMILES | activity, negative = inhibition | Potency |
| --- | --- | --- |
| Oc1c(Cl)cc(Cl)cc1Sc1cc(Cl)cc(Cl)c1O | 1.72% (inactive) | – |
| O=C(O)CCCCC(=O)O | 1.31% (inactive) | – |
| CC(O)(P(=O)(O)O)P(=O)(O)O | 5.13% (inactive) | – |
| CCCCOc1ccc(OCCCN2CCOCC2)cc1 | 1.3% [at 12.8 µM] (inactive) | – |
| O=C1CCC(c2ccc(-n3ccnc3)cc2)=NN1 | 9.98% (inactive) | – |
| COc1cc(OC)cc(OC)c1 | 6.64% (inactive) | – |
| C[C@]12CCC(=O)C=C1CC[C@H]1[C@@H]3CC[C@](O)(C(=O)CO)[C@@]3(C)C[C@H](O)[C@@]12F | 5.36% (inactive) | – |
| CCOC(=O)OC(C)OC1=C(C(=O)Nc2ccccn2)N(C)S(=O)(=O)c2ccccc21 (stereo unspecified) | 5.33% (inactive) | – |
| COc1cc(-c2ccc(=O)[nH]n2)ccc1OC(F)F | – | 0.178 µM (active) |
| CCOC(=O)n1ccn(C)c1=S | 13.8% [at 12.8 µM] (inactive) | – |
| Cc1c(C(C)C)c(=O)n(-c2ccccc2)n1C | 5.84% (inactive) | – |
| CN=C(NC#N)NCCSCc1csc(N=C(N)N)n1 | 5.89% (inactive) | – |
| CCOc1ccc2nc3cc(N)ccc3c(N)c2c1 | – | 7.94 µM (active) |
| NCCc1ccn[nH]1 | 1.12% [at 12.8 µM] (inactive) | – |
| CC(Cc1cccc(C(F)(F)F)c1)NCCOC(=O)c1ccccc1 (stereo unspecified) | -7.63% (inactive) | – |
| COc1c2occc2c(OC)c2c(=O)cc(C)oc12 | 4.54% [at 12.8 µM] (inactive) | – |
| CCOc1ccc(NC(=O)CC(C)O)cc1 (stereo unspecified) | 13.5% (inactive) | – |

| SMILES | activity, negative = inhibition | Potency |
| --- | --- | --- |
| CN1CCC(=C2c3ccccc3Sc3ccccc32)CC1 | – | 5.62 µM (active) |
| CC1=C(C(=O)OC(C)C)C(c2cccc([N+](=O)[O-])c2)C(C(=O)OC2CN(C(c3ccccc3)c3ccccc3)C2)=C(N)N1 (stereo unspecified) | – | 7.08 µM (active) |
| CCC(=O)c1c(O)cc(O)cc1O | -0.451% (inactive) | – |
| OCc1ccccc1O | 9.52% (inactive) | – |
| Nc1ccc(C(=O)Nc2ccccc2N)cc1 | -5.17% (inactive) | – |
| COc1ccc(CCN2CCC(Nc3nc4ccccc4n3Cc3ccc(F)cc3)CC2)cc1 | – | 3.55 µM (active) |
| CCOC(=O)c1cccc(N)c1 | -0.814% (inactive) | – |
| Cc1cccn2c(=O)c(-c3nnn[nH]3)cnc12 | 1.43% (inactive) | – |
| CC(=O)Oc1ccc(C(=C2CCCCC2)c2ccc(OC(C)=O)cc2)cc1 | 0.376% (inactive) | – |
| Cc1c(N(C)CS(=O)(=O)O)c(=O)n(-c2ccccc2)n1C | 2.59% [at 12.8 µM] (inactive) | – |
| CCN(CC)C(=O)N1CCN(C)CC1 | 5.58% [at 12.8 µM] (inactive) | – |
| N[C@H](CO)C(=O)O | 12.6% (inactive) | – |
| Nc1ccc(/C=C/c2ccc(N)cc2S(=O)(=O)O)c(S(=O)(=O)O)c1 | 3.95% (inactive) | – |
| C[C@H](O)C(=O)Nc1c(I)c(C(=O)NC(CO)CO)c(I)c(C(=O)NC(CO)CO)c1I | 10.7% [at 12.8 µM] (inactive) | – |
| CN(C)/N=N/c1nc[nH]c1C(N)=O | 8.38% (inactive) | – |
| C[C@@H]1C[C@H]2[C@@H]3CCC4=CC(=O)C=C[C@]4(C)[C@@]3(F)[C@@H](O)C[C@]2(C)[C@H]1C(=O)CO | -5.66% (inactive) | – |

test system: AS120; assay: as above; details: P. falciparum in erythrocytes, SYBR Green DNA, 72 h; series mostly up to 28.7 µM; activity, negative = inhibition: at the top concentration
Procedure, shortened: as §1

| SMILES | activity, negative = inhibition | Potency |
| --- | --- | --- |
| Oc1c(Cl)cc(Cl)cc1Sc1cc(Cl)cc(Cl)c1O | 3.67% (inactive) | – |
| O=C(O)CCCCC(=O)O | -3.67% (inactive) | – |
| CC(O)(P(=O)(O)O)P(=O)(O)O | 2.85% (inactive) | – |
| CCCCOc1ccc(OCCCN2CCOCC2)cc1 | 4.33% [at 12.8 µM] (inactive) | – |
| O=C1CCC(c2ccc(-n3ccnc3)cc2)=NN1 | 14.7% (inactive) | – |
| COc1cc(OC)cc(OC)c1 | 5.14% (inactive) | – |
| C[C@]12CCC(=O)C=C1CC[C@H]1[C@@H]3CC[C@](O)(C(=O)CO)[C@@]3(C)C[C@H](O)[C@@]12F | 12% (inactive) | – |
| CCOC(=O)OC(C)OC1=C(C(=O)Nc2ccccn2)N(C)S(=O)(=O)c2ccccc21 (stereo unspecified) | 10.5% (inactive) | – |
| COc1cc(-c2ccc(=O)[nH]n2)ccc1OC(F)F | – | 0.891 µM (active) |
| CCOC(=O)n1ccn(C)c1=S | 8.33% [at 12.8 µM] (inactive) | – |
| Cc1c(C(C)C)c(=O)n(-c2ccccc2)n1C | 9.92% (inactive) | – |
| CN=C(NC#N)NCCSCc1csc(N=C(N)N)n1 | 13.5% (inactive) | – |
| CCOc1ccc2nc3cc(N)ccc3c(N)c2c1 | – | 8.91 µM (active) |
| NCCc1ccn[nH]1 | 6.53% [at 12.8 µM] (inactive) | – |
| CC(Cc1cccc(C(F)(F)F)c1)NCCOC(=O)c1ccccc1 (stereo unspecified) | -4.47% (inactive) | – |
| COc1c2occc2c(OC)c2c(=O)cc(C)oc12 | 5.78% [at 12.8 µM] (inactive) | – |
| CCOc1ccc(NC(=O)CC(C)O)cc1 (stereo unspecified) | 0.628% (inactive) | – |

| SMILES | activity, negative = inhibition | Potency |
| --- | --- | --- |
| CN1CCC(=C2c3ccccc3Sc3ccccc32)CC1 | – | 12.6 µM (active) |
| CC1=C(C(=O)OC(C)C)C(c2cccc([N+](=O)[O-])c2)C(C(=O)OC2CN(C(c3ccccc3)c3ccccc3)C2)=C(N)N1 (stereo unspecified) | – | 4.47 µM (active) |
| CCC(=O)c1c(O)cc(O)cc1O | 1.34% (inactive) | – |
| OCc1ccccc1O | 6.2% (inactive) | – |
| Nc1ccc(C(=O)Nc2ccccc2N)cc1 | -1.22% (inactive) | – |
| COc1ccc(CCN2CCC(Nc3nc4ccccc4n3Cc3ccc(F)cc3)CC2)cc1 | – | 3.55 µM (active) |
| CCOC(=O)c1cccc(N)c1 | 6.68% (inactive) | – |
| Cc1cccn2c(=O)c(-c3nnn[nH]3)cnc12 | 4.56% (inactive) | – |
| CC(=O)Oc1ccc(C(=C2CCCCC2)c2ccc(OC(C)=O)cc2)cc1 | 3.45% (inactive) | – |
| Cc1c(N(C)CS(=O)(=O)O)c(=O)n(-c2ccccc2)n1C | 14.7% [at 12.8 µM] (inactive) | – |
| CCN(CC)C(=O)N1CCN(C)CC1 | 10.7% [at 12.8 µM] (inactive) | – |
| N[C@H](CO)C(=O)O | -2.12% (inactive) | – |
| Nc1ccc(/C=C/c2ccc(N)cc2S(=O)(=O)O)c(S(=O)(=O)O)c1 | 2.81% (inactive) | – |
| C[C@H](O)C(=O)Nc1c(I)c(C(=O)NC(CO)CO)c(I)c(C(=O)NC(CO)CO)c1I | 6.28% [at 12.8 µM] (inactive) | – |
| CN(C)/N=N/c1nc[nH]c1C(N)=O | 6.58% (inactive) | – |
| C[C@@H]1C[C@H]2[C@@H]3CCC4=CC(=O)C=C[C@]4(C)[C@@]3(F)[C@@H](O)C[C@]2(C)[C@H]1C(=O)CO | -29.3% (inactive) | – |
